Most compounds without a hit are left out; they make up all but 2.7% or so of the library.
HepG2 viability = counter-screen for TGF-b inhibitors: cytotoxicity in HepG2 cells. Potency, µM (doses to about 46.1 µM), without a hit: top-dose activity change, negative = cytotoxicity, actives largely listed as cytotoxic. actives 0.76% (n = 410,000). HepG2 CAGA-GFP viability, ATP luminescence, 18 h
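HepG2 CAGA-GFP cells (1000/well, DMEM with 1% FBS) received compound, then TGF-beta at 500 pg/mL final, and were incubated 18 hours at 37 degrees C. Viability was read by CellTiter-Glo luminescence. Media-only wells were set as complete cell-killing and DMSO as no toxicity.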
TGFb inhibitor = inhibitors of TGF-b signaling. actives 1.2% (n = 410,000). Potency, µM (highest dose often 46.1 µM), for inactives: top-dose activity, negative = inhibition, actives largely listed as inhibitors. HepG2 CAGA-GFP TGF-b/SMAD3 reporter, GFP fluorescence, 18 h; TGF-beta stimulated, 500 pg/mL final; note: % is set by controls: 0 for no effect and ±100 for the full control effect; nearly all actives have a fitted effect of over 65% in size
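Inhibition was scored as loss of TGF-beta-induced (500 pg/mL final, 18 hours, 37 degrees C) GFP in HEPG2 cells carrying a CAGA-GFP reporter, in DMEM with 1% FBS. Well GFP was summed per cell; Activity was normalised to unstimulated and stimulated DMSO wells, then concentration-response fitting.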
ATXN2 expr inh = inhibitors of ATXN2 expression; Potency, µM (doses to about 57 µM), for inactives: at the top dose activity change, negative = inhibition, usual class: inhibitors; actives 0.72% (n = 360,000); HEK-293 ATXN2-luciferase reporter, luminescence, 24 h; AID 1745845; note: % is set by controls: 0 for no effect and ±100 for the full control effect; nearly all actives have a fitted effect of over 55% in size
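ATXN2-luciferase reporter cells (luciferase flanked by upstream and downstream ATXN2 gene portions) were treated 24 h at 37 °C with compounds at up to 57 uM. SteadyGlo luminescence gave expression; GF-AFC fluorescence gave viability.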
ATXN viability = cell viability loss in ATXN counter-screen | S2 cells (HEK-293 line with an ATXN2-luciferase reporter) viability, CellTiter-Fluor protease fluorescence, 24 h | Potency, µM (top dose mostly 56.7 µM), most hits filed as cytotoxic | AID 651635 | actives 0.49% (n = 400,000); note: nearly all actives have a fitted effect of over 40% in size
12-LOX inh = ALOX12 (human) lipoxygenase inhibition | P18054 | purified 12hLO, xylenol orange hydroperoxide absorbance | Potency, µM (series often up to 108 µM), without a hit: at the top dose activity change, negative = inhibition, hits mostly inhibitors | actives 1.1% (n = 580,000); note: % is set by controls: 0 for no effect and ±100 for the full control effect
Target sequence (P18054 whole entry, looked up): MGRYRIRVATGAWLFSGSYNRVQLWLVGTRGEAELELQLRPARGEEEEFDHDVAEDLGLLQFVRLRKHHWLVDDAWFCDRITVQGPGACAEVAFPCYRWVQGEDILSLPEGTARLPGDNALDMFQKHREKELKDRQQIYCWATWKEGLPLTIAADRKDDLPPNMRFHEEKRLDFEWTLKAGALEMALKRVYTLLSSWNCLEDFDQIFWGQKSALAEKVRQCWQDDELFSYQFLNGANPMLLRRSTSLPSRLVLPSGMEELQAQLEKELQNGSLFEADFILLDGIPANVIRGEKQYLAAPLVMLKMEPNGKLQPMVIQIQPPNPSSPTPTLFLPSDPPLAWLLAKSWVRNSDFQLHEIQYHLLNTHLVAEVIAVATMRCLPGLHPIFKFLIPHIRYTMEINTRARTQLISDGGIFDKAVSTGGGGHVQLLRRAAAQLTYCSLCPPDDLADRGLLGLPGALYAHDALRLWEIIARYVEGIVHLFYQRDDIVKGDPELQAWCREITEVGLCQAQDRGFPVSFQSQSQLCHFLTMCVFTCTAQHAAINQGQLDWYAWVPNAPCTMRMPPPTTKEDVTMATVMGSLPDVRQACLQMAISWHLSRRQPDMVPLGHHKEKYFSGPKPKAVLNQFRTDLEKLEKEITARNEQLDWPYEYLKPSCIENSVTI
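Purified human 12hLO at 150 nM in 25 mM Hepes, 0.01% Triton X-100, pH 7.0, preincubated 15 min at room temperature with compound. Reaction started with 40 uM arachidonic acid, 30 min at room temperature. Hydroperoxide measured by Fe-xylenol orange, 573/405 nm absorbance ratio.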
Starred values were filed as active, the others as inactive; i = inactive; ? = inconclusive; . = no result given; [ ] = dose if it differs, or a comment. Calls come from the whole dose curve; as a rule, active = well fitted curve in the direction sought with a large enough effect; inconclusive = small, poorly fitted or top-dose-only effect, or another doubt; inactive = no such curve, though single readings can be large; an effect the other way counts as inactive or inconclusive. Potency is the fitted concentration of half-maximal effect.

SMILES | HepG2 viability | TGFb inhibitor | ATXN2 expr inh | ATXN viability | 12-LOX inh
COc1ccc(NC(=O)CSc2cccc3cccnc23)c(OC)c1 | 4% | -17% | 3% | i | -21%
CCCCNC(=S)NCC(c1ccccc1)c1c[nH]c2ccccc12 (configuration not stated) | -21% | ? | ? | ? | 45µM*
Cc1ccc(NC(=O)C2CCN(C(=O)c3ncn4c3COC(c3ccc(F)cc3)C4)CC2)c(Cl)c1 (configuration not stated) | . | . | . | . | 40%
Cc1ccc(C(=O)Nc2ccc(Cl)c(C(F)(F)F)c2)c(Cl)c1 | . | . | . | . | 3%
COc1cc(NCCCC(C)N)c2ncccc2c1 (configuration not stated) | -33% | -27% | 15% | i | ?
Cc1[nH]c(=S)c(C#N)c(C)c1C(=O)Nc1ccccc1 | 2% | -17% | -1% | i | 25µM*
CCc1cccc(NC(=O)c2cc(-c3ccc[nH]3)n[nH]2)c1 | . | . | . | . | 22µM*
O=C(N/N=C/c1cccs1)c1n[nH]c2c1CCCC2 | -46% | 6% | 15µM* | i | i
CNC(=O)Cn1c(CO)cnc1SCc1ccccc1Cl | . | . | . | . | 1%
COc1cc(NC(=O)C(c2ccccc2)c2ccccc2)c(OC)cc1Cl | . | . | . | . | 12%
Cc1ccc(/C=N/n2c(C)nc3ccccc3c2=O)o1 | -2% | 16% | 19% | i | -1%
COc1ccc(C)cc1Nc1n[n+](-c2ccccc2)c(-c2ccc(C(=O)O)cc2)s1 | 23% | 14% | 8% | i | 18µM*
CC(C)c1ccc(S(=O)(=O)/N=C2/C=C(Sc3ncn[nH]3)C(=O)c3ccccc32)cc1 | 10µM* | 7.9µM* | 14µM* | ? | .
COC(=O)[C@H](CC(C)C)N(Cc1cn(Cc2ccccc2)nn1)S(=O)(=O)c1ccccc1Br | . | . | . | . | -9%
CCCOc1ccc(CSCCNC(=S)Nc2ccccc2)cc1 | -1% | ? | 0% | i | ?
O=C(NNc1ccccc1Br)C(O)(c1cccc(C(F)(F)F)c1)c1cccc(C(F)(F)F)c1 | -103% | 7.9µM* | ? | . | -32%
CCOc1cc(C2C(C(=O)c3ccc(C)o3)=C(O)C(=O)N2CCc2ccccc2)ccc1O (configuration not stated) | -21% | -5% | -7% | i | 8.9µM*
NNC(=S)NC1CCCCCCCCCCC1 | 8.9µM* | 10µM* | . | i | ?
Cc1cccc(CCNC(=O)C2CCCN(c3ncnc4c3nc3n4CCCCC3)C2)c1 (configuration not stated) | -22% | -19% | -18% | i | -3%
O=C(Nc1cccc2[nH]ccc12)C(=O)NC(c1ccccc1)c1ccccc1 | . | . | . | . | 23%
c1ccc(CN2CCN(CCOCCOc3ccc4c(c3)CCC4)CC2)cc1 | -45% | 0% | -26% | i | 50µM*
COc1ccc(OC)c(C2CCCN2C(=O)c2ccc(-n3cccn3)cc2)c1 (configuration not stated) | . | . | . | . | 41%
Cc1ccsc1/C=C/C1=Cc2c(sc(N)c2C#N)C(C)(C)C1 | . | . | . | . | 18µM*
Cc1cc(C(=O)NNC(=S)NC(=O)c2ccccc2)cs1 | . | . | . | . | 28µM*
O=C(/C=C/c1ccc([N+](=O)[O-])cc1)c1ccccc(=O)c1O | -31% | 3.2µM* | ? | . | ?
SMILES | HepG2 viability | TGFb inhibitor | ATXN2 expr inh | ATXN viability | 12-LOX inh
NC(=S)N/N=C/C1=C(c2ccccc2)C2C=CC1C2 (configuration not stated) | . | . | . | . | 8.9µM*
CC(C)N1CCC2(CC1)N=C(c1ccc3c(c1)OCO3)CC(c1cc(Cl)ccc1O)N2 (configuration not stated) | 11µM* | ? | ? | ? | -2%
Cc1csc(CNC(=O)c2nccnc2N)n1 | . | . | . | . | 60%
CCc1noc(-c2cn(C3CCN(C(=O)c4sccc4C)C3)nn2)n1 (configuration not stated) | . | . | . | . | 45µM*
O=C1CCCC(O)=C1C(C#Cc1ccccc1)C1=C(O)CCCC1=O | 16µM* | ? | ? | ? | .
COc1ccc(CNc2nc3ccccc3n2Cc2ccc(Cl)cc2)cc1OC | -36% | 14µM* | -26% | i | ?
Cc1ccc(C(=O)Nc2cc3c(cc2SCc2ccco2)n(C)c(=O)n3C)cc1 | . | . | . | . | 7.9µM*
Cc1ccc(OCC(O)Cn2c(=N)n(CCN3CCCCC3)c3ccccc32)cc1 (configuration not stated) | 13µM* | ? | 25µM* | ? | -8%
CC(NCc1cccc(C#N)c1)c1ccc(Cl)cc1Cl (configuration not stated) | . | . | . | . | -17%
COc1ccc2ccccc2c1/C=N/N1C(=O)CSC1=S | 17% | -14% | -6% | i | -12%
CCn1c(SCc2ccc(Cl)c(Cl)c2)nnc1C(C)NC(=O)c1ccc(OC)cc1 (configuration not stated) | 3% | -3% | -3% | ? | -8%
Cc1ccc(Nc2nc(N)nc(CCl)n2)cc1 | -23% | ? | 11µM* | . | 356%
CCOc1ccc2nc(NC3=NC(C)(C)C=C(C)N3)nc(C)c2c1 | -33% | ? | ? | ? | -30%
O=C(NC1CCNCC1)c1[nH]ncc1NC(=O)c1c(Cl)cccc1Cl | . | . | 0.39µM* | . | -36%[57.4 µM]
CC(=O)c1cccc(NC(=O)C(C)OC(=O)c2ccc(S(C)(=O)=O)c([N+](=O)[O-])c2)c1 (configuration not stated) | 14µM* | 11µM* | . | . | .
CC(CNC(=O)c1cc(=O)c2ccccc2o1)N1CCOCC1 (configuration not stated) | . | . | . | . | 25%
CCC(C)NC(=O)CCNC(=O)N1CCn2c1nc1ccccc12 (configuration not stated) | . | . | . | . | 1%
COc1cccc(C2CC(=O)Nc3nc(N)sc32)c1OCc1ccc(F)cc1 (configuration not stated) | . | . | . | . | 2µM*
